How the values were obtained:
Assay in all cases: PBM binding z-score (relative to random genomic background probes); higher = stronger binding; sequences stand for … in GC…GCGATTGACAGCGTAGAATGAAGG
[1] = tested on: FXR:RXRa (NR concentration 270 nM, RXRa partner concentration 90 nM)
Procedure, shortened: (§1)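 Custom Agilent 4×180K protein-binding microarrays carried double-stranded probes, each with a 34-nt variable region. These regions held direct-repeat seeds, single-nucleotide variants, half-site ablations and random human genomic background sequences. Ligand-free nuclear receptor dimers were incubated on the arrays for 1 h, antibodies against each partner (one per run) detected binding, and scanned fluorescence was regression-normalized. Binding z-scores take the random background probes as reference.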

[2] = tested on: LXRa:RXRa (NR concentration 270 nM, RXRa partner concentration 90 nM)
Procedure, shortened: as §1

[3] = tested on: LXRa homodimer (NR concentration 270 nM)
Procedure, shortened: as §1

[4] = tested on: LXRb:RXRa (NR concentration 270 nM, RXRa partner concentration 90 nM)
Procedure, shortened: as §1

[5] = tested on: LXRb homodimer (NR concentration 270 nM)
Procedure, shortened: as §1

[6] = tested on: PPARa:RXRa (NR concentration 270 nM, RXRa partner concentration 90 nM)
Procedure, shortened: as §1

[7] = tested on: PPARg:RXRa (NR concentration 180 nM, RXRa partner concentration 90 nM)
Procedure, shortened: as §1

[8] = tested on: PPARg:RXRa 270nM:90nM, anti-RXR (NR concentration 270 nM, RXRa partner concentration 90 nM)
Procedure, shortened: as §1

[9] = tested on: PPARg:RXRa 30nM:10nM, anti-RXR (NR concentration 30 nM, RXRa partner concentration 10 nM)
Procedure, shortened: as §1

[10] = tested on: PPARg:RXRa 90nM:30nM, anti-RXR (NR concentration 90 nM, RXRa partner concentration 30 nM)
Procedure, shortened: as §1

[11] = tested on: PPARg:RXRa DBDmut IVT, anti-RXR (DBD mutation: RXRa K156A/R161A, NR concentration 270 nM, RXRa partner concentration 90 nM)
Procedure, shortened: as §1

[12] = tested on: PPARg:RXRa IVT, anti-PPARg (NR concentration 270 nM, RXRa partner concentration 90 nM)
Procedure, shortened: as §1

[13] = tested on: PPARg DBDmut:RXRa IVT, anti-PPARg (DBD mutation: PPARg1 K132A/R137A, NR concentration 270 nM, RXRa partner concentration 90 nM)
Procedure, shortened: as §1

[14] = tested on: PPARg DBDmut IVT, anti-PPARg (DBD mutation: PPARg1 K132A/R137A, NR concentration 270 nM)
Procedure, shortened: as §1

[15] = tested on: PPARg homodimer (NR concentration 180 nM)
Procedure, shortened: as §1

[16] = tested on: PXR:RXRa (NR concentration 270 nM, RXRa partner concentration 90 nM)
Procedure, shortened: as §1

[17] = tested on: PXR homodimer (NR concentration 270 nM)
Procedure, shortened: as §1

[18] = tested on: RARa:RXR (NR concentration 270 nM, RXRa partner concentration 90 nM)
Procedure, shortened: as §1

[19] = tested on: RARa homodimer (NR concentration 270 nM)
Procedure, shortened: as §1

[20] = tested on: RARb:RXRa (NR concentration 270 nM, RXRa partner concentration 90 nM)
Procedure, shortened: as §1

Sequence | PBM binding z-score [1] | PBM binding z-score [2] | PBM binding z-score [3] | PBM binding z-score [4] | PBM binding z-score [5] | PBM binding z-score [6] | PBM binding z-score [7] | PBM binding z-score [8] | PBM binding z-score [9] | PBM binding z-score [10] | PBM binding z-score [11] | PBM binding z-score [12] | PBM binding z-score [13] | PBM binding z-score [14] | PBM binding z-score [15] | PBM binding z-score [16] | PBM binding z-score [17] | PBM binding z-score [18] | PBM binding z-score [19] | PBM binding z-score [20]
GCTGCTAGGTCATCTGATGGTCAGCTAAAGCTCG | 3.98 | 3.02 | 0.182 | 2.03 | 0.0879 | 3.39 | 1.96 | 2.82 | 0.263 | 1.59 | 3.87 | 3.44 | -0.368 | -0.142 | 0.777 | 1.71 | -0.679 | 2.64 | -0.43 | 4.07
ATCTCTAGGTAACCAGTTCAGTGAAAGAGAGGAC | 0.76 | 0.635 | 0.481 | 0.706 | 1 | 1.26 | 1.06 | 1.24 | 0.669 | 0.873 | 3.36 | 3.09 | 0.836 | 0.902 | 1.06 | 1.19 | 1.26 | 1.04 | 1.15 | 0.835
ATCGAAAGGTCGAAGGTGAGTATTCCCACCCGAA | 4.33 | 3.66 | 0.077 | 2.78 | 0.842 | 4.58 | 4.28 | 5 | 1.99 | 4.39 | 0.38 | 2.13 | 0.944 | 0.361 | 2.58 | 2.89 | -0.082 | 4.32 | 0.118 | 3.64
CCGACAGGGGCAGAAAGGTTACCATACCATCCGG | 0.56 | 0.716 | -0.132 | 1.04 | -0.954 | 1.95 | 1.47 | 1.96 | 0.381 | 1.32 | -0.112 | 0.0354 | -1.22 | -0.752 | 1.16 | 1.25 | 0.36 | 1.92 | 0.385 | 1.95
CTTACTGGGCCAAAAAGGTCATTGATGCCGATAA | 4.42 | 4.75 | 3.31 | 4.26 | 0.76 | 5.17 | 5.05 | 5.24 | 2.89 | 4.69 | 6.06 | 5.95 | 2.51 | 1.61 | 4.12 | 5.01 | 4.11 | 5.16 | 1.79 | 4.03
GCTTGTAGATCAAGGTTAAGACAGACTAAGCTAA | 0.188 | 0.807 | -0.318 | 0.486 | -0.279 | 1.61 | 1.25 | 2.16 | 0.803 | 1.8 | 1.75 | 1.34 | 0.667 | -0.149 | 0.0438 | 0.721 | -0.263 | 0.922 | -0.104 | 0.893
CCTATTAGTTGACCATAAGGCCAACCGAAGCTCG | 0.949 | 0.37 | 0.825 | 0.782 | 0.89 | 0.392 | 0.405 | 0.45 | 0.0484 | 0.551 | 0.55 | 0.487 | 0.478 | 0.312 | 1.95 | 0.947 | 1.1 | 0.845 | 1.87 | 1.34
TCTATTAGCTGATTAGGGCAACCGAAACAGCGGA | 0.113 | -0.201 | -0.333 | -0.12 | -0.075 | 0.627 | -0.00749 | 1.41 | 2.86 | 2.13 | 1.49 | 1.49 | 0.731 | 0.319 | -0.183 | -0.0443 | -0.871 | 0.252 | -0.337 | 0.444
TAGACTAGGTCATTCAGGGGCCAGTATAGAAAGC | 4.16 | 3.02 | 0.5 | 2.45 | 1.5 | 3.77 | 5.02 | 4.54 | 2.12 | 3.67 | 6.24 | 6.36 | 3.24 | 2 | 2.65 | 2.21 | 0.176 | 3.32 | 0.508 | 3.64
TCTTGTAGAACAAAGGTTAAGAAAGCCGAAGCCT | 1.11 | 1.68 | -0.0357 | 1.97 | -0.155 | 4.32 | 7.84 | 7.99 | 7.71 | 8.74 | 2.26 | 3.87 | 0.00137 | 0.832 | 0.868 | 1.31 | -0.451 | 2.33 | 0.221 | 1.81
AGAATGAGGTTATACTTAGATCAGGGAAGAAAGT | 1.79 | 1.76 | 0.275 | 1.58 | 0.388 | 2.68 | 1.83 | 1.44 | 0.605 | 1.17 | 2.72 | 2.03 | 1.21 | 1 | 1.21 | 1.02 | 0.666 | 1.38 | 1.18 | 1.3
TTACCAAGGTGAGCTGAGGTAGTTGATCCAACTC | -0.711 | -0.48 | -0.742 | -0.743 | -1.03 | 0.16 | -0.149 | -0.0423 | -0.136 | -0.391 | 0.816 | 1.21 | 0.143 | -0.469 | -1.15 | 0.018 | -0.878 | 1.14 | -0.894 | 0.883
CCTGGGAGGACAACAGGAGGTCAGAGCTGCCAGA | 1.53 | 2.1 | 2.07 | 1.57 | -0.371 | 2.15 | 0.479 | 0.597 | -0.563 | 0.161 | -0.657 | 0.776 | -0.434 | -1.21 | 1.8 | 2.12 | 0.631 | 2.3 | 1.11 | 2.95
ATATGTTGGTTACATCCGGGTCATTCAGGCTATG | 1.39 | 1.84 | 0.976 | 2.03 | 1.13 | 2.43 | 1.07 | 1.17 | 0.492 | 0.873 | 1.41 | 2.24 | 1.25 | 1.54 | 1.46 | 2.51 | 1.42 | 2.55 | 1.23 | 1.62

Reference: the supplement of paper PMC6555819
